# Reference: PubChem BioAssay (Tox21)
# Records with an inconclusive call do not appear. Where a call stands in place of a potency, no number is given. Unmarked numbers belong to inactive results. Calls of active or inactive are those of the source. Unless noted, calls follow the shape of the dose curve; as a rule, active = well fitted curve in the direction sought with a large enough effect in the repeat runs; inconclusive = weak or mixed curves; inactive = no such curve, though single readings can be large; an effect the other way counts as inactive or inconclusive.
# Experiments:
# [1] = target: Nuclear receptor ROR-gamma (Homo sapiens) (UniProt P51449); test: qHTS assay to identify small molecule antagonists of the retinoid-related orphan receptor gamma (ROR-gamma) signaling pathway (AID 1159521; also: nearly all actives have a fitted effect of over 50% in size)
# Summary of the method: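 RORγ antagonism is scored from reduced reporter luminescence in Tet-on CHO cells. Induction used 1 uM final doxycycline hyclate for 16 h at 37 C, following a 2 h compound exposure.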
# [2] = qHTS assay to identify small molecule agonists of the AP-1 signaling pathway - cell viability counter screen (AID 1159525; calls by dose curve; also: nearly all actives have a fitted effect of over 55% in size)
# Summary of the method: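 Intracellular ATP by Cell Titer Glo luminescence (30 min, RT) in the same ME-180 AP-1-bla wells after the 5 h compound exposure at 37 °C. Normalised to tetra n-octyl ammonium bromide and DMSO controls.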
# [3] = qHTS assay to identify small molecule agonists of the AP-1 signaling pathway (AID 1159526; calls by dose curve)
# [4] = qHTS assay to identify small molecule antagonists of the retinoid acid receptor (RAR) signaling pathway - cell viability counter screen (AID 1159551); also: nearly all actives have a fitted effect of over 35% in size
# Summary of the method: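 Viability of C3RL4 cells is quantified from ATP by luminescence after 6 h treatment at 37 C with compounds and 1 uM retinol.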
# [5] = qHTS assay to identify small molecule antagonists of the retinoid-related orphan receptor gamma (ROR-gamma) signaling pathway - cell viability counter screen (AID 1159520); also: nearly all actives have a fitted effect of over 50% in size
# Summary of the method: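 Cytotoxicity was read from cellular ATP (CellTiter-Glo luminescence) after 16 hr at 37 C with 1 uM doxycycline induction. The inducer was added 2 hr after compound transfer to Tet-on ROR gamma CHO cells.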
# [6] = target: Retinoic acid receptor RXR-alpha (Homo sapiens) (UniProt P19793); test: qHTS assay to identify small molecule agonists of the RXR signaling pathway (AID 1159527; calls by dose curve; also: nearly all actives have a fitted effect of over 35% in size)
# Sequence of Retinoic acid receptor RXR-alpha (Homo sapiens) (P19793 whole entry, looked up): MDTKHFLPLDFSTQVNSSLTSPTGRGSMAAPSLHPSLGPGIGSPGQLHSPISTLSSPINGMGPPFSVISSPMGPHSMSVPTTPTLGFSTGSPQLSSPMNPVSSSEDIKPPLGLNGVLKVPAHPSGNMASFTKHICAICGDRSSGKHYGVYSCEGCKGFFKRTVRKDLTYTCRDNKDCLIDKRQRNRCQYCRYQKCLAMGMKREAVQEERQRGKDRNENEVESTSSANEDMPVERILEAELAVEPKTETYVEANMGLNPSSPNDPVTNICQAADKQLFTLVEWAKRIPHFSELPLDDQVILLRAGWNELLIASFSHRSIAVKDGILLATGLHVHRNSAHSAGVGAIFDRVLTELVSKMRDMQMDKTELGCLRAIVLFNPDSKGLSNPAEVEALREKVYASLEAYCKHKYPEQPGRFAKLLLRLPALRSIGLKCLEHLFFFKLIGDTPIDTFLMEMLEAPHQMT
# Summary of the method: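 qHTS of the Tox21 10K library in GeneBLAzer RXR-alpha HEK 293T cells carrying a beta-lactamase reporter […]; 16 hr treatment, 9-cis retinoic acid as agonist control, FRET read-out.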
# [7] = qHTS assay to identify small molecule agonists of the RXR signaling pathway - cell viability counter screen (AID 1159529); also: nearly all actives have a fitted effect of over 50% in size; as to activity change, negative = cytotoxicity: series mostly up to about 77 µM
# Summary of the method: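 Cell viability is measured by CellTiter-Glo luminescence, 30 min at room temperature, in wells already read for beta-lactamase. Engineered HEK 293T cells (RXR-alpha-UAS-bla) are dosed 16 hr at 37 C. Tetraoctyl ammonium bromide serves as positive control.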
# [8] = qHTS assay to identify small molecule antagonists of the retinoic acid receptor (RAR) signaling pathway (AID 1159552; also: nearly all actives have a fitted effect of over 50% in size)
# Summary of the method: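 Quantitative HTS in C3RL4 RARE-luciferase reporter cells. Compounds were added with 1 uM (final) retinol; luminescence was read after 6 hr.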
# [9] = qHTS assay to identify small molecule antagonists of the vitamin D receptor (VDR) signaling pathway - cell viability counter screen (AID 743225); also: nearly all actives have a fitted effect of over 50% in size
# Summary of the method: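 Cells (VDR-UAS-bla HEK 293T) are plated, rested 4 h at 37C, dosed with compound and 3 nM final 1-alpha,25-dihydroxy vitamin D3, and incubated 16 h. Viability is taken from CellTiter-Glo luminescence in the reporter wells.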
# [10] = qHTS assay to identify small molecule agonists of the vitamin D receptor (VDR) signaling pathway - cell viability counter screen (AID 743224); also: nearly all actives have a fitted effect of over 50% in size; as to activity change, negative = cytotoxicity: series mostly up to about 63 µM
# Summary of the method: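 In parallel with the bla FRET readout, cytotoxicity toward VDR-bla cells after 16 h compound exposure was assessed by CellTiter-Glo, with luminescence recorded after a 30 min room-temperature incubation.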
# Potency is read from the fitted curve at half-maximal effect.
compound,measurement,setting,value
c1ccc(C[P+](c2ccccc2)(c2ccccc2)c2ccccc2)cc1,Potency,[1],24.3 µM (active)
same,Potency,[2],inactive
same,Potency,[3],inactive
same,Potency,[4],inactive
COc1cc(C(C)C)ccc1C,"activity, negative = cytotoxicity",[5],-0.985% [at 19 µM]
same,activation,[6],-1.52% [at 15.8 µM]
same,"activity change, negative = cytotoxicity",[7],10.4% [at 15.8 µM]
same,"activity change, negative = cytotoxicity",[4],-0.431% [at 19 µM]
same,"activity, negative = inhibition",[8],191% [at 19 µM]
O=S(=O)(c1ccc(OCc2ccccc2)cc1)c1ccccc1O,Potency,[7],inactive
C=CCc1cc(S(=O)(=O)c2ccc(O)c(CC=C)c2)ccc1O,Potency,[9],inactive
same,Potency,[5],inactive
same,Potency,[7],inactive
same,Potency,[4],inactive
same,Potency,[8],54.5 µM (active)
CCCOC(=O)c1ccc(O)cc1,Potency,[1],inactive
same,Potency,[3],inactive
CN(C[C@@H](CC[N+]12CCC(C3CCCCC3)(CC1)CC2)c1ccc(Cl)c(Cl)c1)C(=O)c1cc(C(F)(F)F)cc(C(F)(F)F)c1,Potency,[10],17.4 µM (active)
same,Potency,[9],27.5 µM (active)
same,Potency,[5],48.6 µM (active)
same,Potency,[7],17.4 µM (active)
same,Potency,[4],54.5 µM (active)
CN(C/C=C/c1ccccc1)Cc1cccc2ccccc12,Potency,[10],26.6 µM (active)
same,Potency,[5],inactive
same,Potency,[7],13.4 µM (active)
same,Potency,[4],26.6 µM (active)
CN[C@H]1CC[C@@H](c2ccc(Cl)c(Cl)c2)c2ccc(S(N)(=O)=O)cc21,Potency,[10],17.4 µM (active)
same,Potency,[9],21.9 µM (active)
same,Potency,[1],54.5 µM (active)
same,Potency,[4],inactive
CC(Cc1ccc(O)c(O)c1)C(C)Cc1ccc(O)c(O)c1 (stereo not given),Potency,[10],inactive
same,Potency,[9],inactive
same,Potency,[1],6.86 µM (active)
same,Potency,[6],inactive
same,Potency,[8],inactive
CCCCCc1ccc(O)cc1,Potency,[1],inactive
same,Potency,[4],inactive
O=C1OC(=O)c2cc(-c3ccc4c(c3)C(=O)OC4=O)ccc21,Potency,[10],38.9 µM (active)
same,Potency,[9],inactive
same,Potency,[5],inactive
same,Potency,[4],inactive
c1ccc(-c2ccc(C(c3ccccc3)n3ccnc3)cc2)cc1 (stereo not given),Potency,[9],inactive
same,Potency,[1],15 µM (active)
same,Potency,[2],inactive
same,Potency,[4],inactive
c1ccc2cc3c4ccccc4c4ccccc4c3cc2c1,Potency,[10],inactive
same,Potency,[9],inactive
same,Potency,[2],inactive
same,Potency,[6],inactive
same,Potency,[4],inactive
same,Potency,[8],inactive
c1ccc(-c2nc3ccccc3[nH]2)cc1,Potency,[2],inactive
same,Potency,[3],inactive
same,Potency,[6],inactive
same,Potency,[7],inactive
same,Potency,[8],inactive
CCCCC/C=C\C=C\C(=O)OCC,Potency,[10],40.5 µM (active)
same,Potency,[9],inactive
same,Potency,[1],56.8 µM (active)
same,Potency,[7],45.5 µM (active)
same,Potency,[4],inactive
CCCC(=O)c1cc(O)c(O)cc1O,Potency,[2],inactive
same,Potency,[7],inactive
CCC(C)(C)c1ccc(CC(C)CN2C[C@@H](C)O[C@@H](C)C2)cc1 (stereo not given in full),Potency,[1],inactive
same,Potency,[7],12 µM (active)
CCN(CC)c1ccc2c(c1)Oc1cc(N(CC)CC)ccc1C21OC(=O)c2ccccc21,Potency,[1],inactive
same,Potency,[2],inactive
same,Potency,[4],11.9 µM (active)
Cc1cc(C)c(O)c(C(C)(C)C)c1,Potency,[1],inactive
same,Potency,[2],inactive
same,Potency,[6],inactive
same,Potency,[8],inactive
O[Si](c1ccccc1)(c1ccccc1)c1ccccc1,Potency,[1],24.3 µM (active)
same,Potency,[2],inactive
same,Potency,[3],inactive
same,Potency,[4],inactive
CC(c1cc(C(C)(C)C)cc(C(C)(C)C)c1O)c1cc(C(C)(C)C)cc(C(C)(C)C)c1O,Potency,[1],19.3 µM (active)
same,Potency,[2],inactive
same,Potency,[3],inactive
same,Potency,[6],3.47 µM (active)
same,Potency,[4],inactive
Cc1ccc2nc(-c3ccc(N)cc3)sc2c1S(=O)(=O)O,Potency,[10],inactive
same,Potency,[9],inactive
same,Potency,[5],inactive
same,Potency,[3],21.5 µM (active)
same,Potency,[4],inactive
CCOC(=O)OC(=O)OCC,Potency,[5],inactive
same,Potency,[3],inactive
same,Potency,[6],inactive
same,Potency,[4],inactive
same,Potency,[8],inactive
CC1=C(/C=C/C(C)=C/C=C/C(C)=C\C(=O)O)C(C)(C)CCC1,Potency,[10],inactive
same,Potency,[9],inactive
same,Potency,[1],inactive
same,Potency,[2],inactive
same,Potency,[3],inactive
same,Potency,[4],inactive
COc1cccc(-c2ccc(/C=C\CN3CCCCCC3)cc2Cl)c1,Potency,[7],43.4 µM (active)
CC(C)(C)c1ccc(OC2CCCCC2O)cc1 (stereo not given),Potency,[1],inactive
CC/C=C\C/C=C\C/C=C\CCCCCCCC(=O)OC,Potency,[2],inactive
same,Potency,[3],inactive
same,Potency,[4],inactive
S=C1NC=NC2N=CNC12 (stereo not given),Potency,[10],3.09 µM (active)
same,Potency,[9],7.77 µM (active)
same,Potency,[2],inactive
same,Potency,[3],inactive
CCCCCCCC/C=C\CCCCCCCC(=O)N(CCO)CCO,Potency,[10],43.5 µM (active)
same,Potency,[9],inactive
same,Potency,[1],30.5 µM (active)
same,Potency,[4],inactive
same,Potency,[8],inactive
CCCCCCCCCCCCN1CCCC1=O,Potency,[10],49 µM (active)
same,Potency,[1],inactive
same,Potency,[6],inactive
same,Potency,[7],54.9 µM (active)
same,Potency,[4],inactive
same,Potency,[8],inactive
O=C(O)C[C@H](O)C[C@H](O)/C=C/c1c(C2CC2)nc2ccccc2c1-c1ccc(F)cc1,"viability change, negative = cytotoxic",[2],2.51% [at 15.8 µM]
same,activation,[3],4.12% [at 15.8 µM]
same,activation,[6],-9.56% [at 15.8 µM]
same,"activity change, negative = cytotoxicity",[4],1.42% [at 19 µM]
CCCCCCCCCCCCCCCCCCNC(=O)OC1CCN(C(=O)OC[C@H](COC(=O)N(Cc2cccc[n+]2CC)C(=O)c2ccccc2OC)OC)CC1,Potency,[10],26.6 µM (active)
same,Potency,[9],21.3 µM (active)
same,Potency,[1],29.8 µM (active)
same,Potency,[8],26.6 µM (active)
Oc1cccc2c(O)cccc12,Potency,[1],68.6 µM (active)
same,Potency,[6],inactive
same,Potency,[4],inactive
CC1(C)[C@H]2CC[C@]1(C)C(=O)C2,Potency,[5],inactive
same,Potency,[3],19.5 µM (active)
same,Potency,[7],inactive
same,Potency,[4],inactive
same,Potency,[8],inactive
CCOc1ccc([N+](=O)[O-])cc1,Potency,[10],49.7 µM (active)
same,Potency,[9],22.2 µM (active)
same,Potency,[2],49.7 µM (active)
same,Potency,[8],inactive
O=C1Cc2ccccc2C1,Potency,[8],inactive
O=C1CCCCCCCCCCCCCC1,Potency,[10],inactive
same,Potency,[9],inactive
same,Potency,[1],inactive
same,Potency,[3],inactive
same,Potency,[6],inactive
same,Potency,[4],inactive
same,Potency,[8],inactive
